Assay outcomes as filed in PubChem BioAssay.
The list is not random: actives were taken first. Their share in the collection is about 10%.
GLS inhibitor: glutaminase GLS (human) inhibition; O94925; GLS enzymatic activity, qHTS titration; Potency, µM (titrated, usually from 45.5 µM), actives largely listed as inhibitors; 0.21% of 410,000 active
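Two-point fluorescence kinetic (t0, 30 min RT) for hKGA; glutamate detected via glutamate oxidase–HRP–Amplex Red. Substrate: 1 mM L-glutamine solution; buffer 45 mM KH2PO4, pH 8.2.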
G9a inh: inhibitors of human histone lysine methyltransferase G9a. Potency, µM (series often up to 102 µM), actives largely listed as inhibitors. G9a H3K9 monomethylation, AlphaScreen, 2 h. 8.8% of 350,000 active; note: nearly all actives have a fitted effect of over 75% in size
Target sequence (Q96KQ7 913-1193 limits assumed): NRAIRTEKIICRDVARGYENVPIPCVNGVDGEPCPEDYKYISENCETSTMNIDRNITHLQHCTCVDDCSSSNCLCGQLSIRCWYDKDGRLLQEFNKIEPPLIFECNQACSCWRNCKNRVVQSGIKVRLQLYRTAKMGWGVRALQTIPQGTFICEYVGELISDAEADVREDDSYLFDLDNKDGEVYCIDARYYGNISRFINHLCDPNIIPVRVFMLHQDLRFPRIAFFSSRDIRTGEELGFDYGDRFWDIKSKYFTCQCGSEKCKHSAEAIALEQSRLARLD
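G9a (20 nM) preincubated 15 min RT with compounds, then 500 nM biotinylated H3K9 peptide and 20 uM SAM added; 2 h RT reaction. Monomethyl-H3K9 product detected by AlphaScreen with anti-H3K9me1 antibody, streptavidin donor and anti-rabbit IgG acceptor beads.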
BAZ2B inh: inhibitors of human BAZ2B bromodomain | Q9UIF8 | AlphaScreen BAZ2B-H3K14Ac peptide displacement | Potency, µM (highest dose often 114 µM), usual class: inhibitors | 4.4% of 360,000 active; note: nearly all actives have a fitted effect of over 60% in size
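Inhibition is scored as reduced AlphaScreen emission. The BAZ2B/b-H3(5-23)K14Ac complex (50 nM each) in PBS pH 7.4, 0.01% Tween-20 meets compound (up to 110 uM) for 30 min at RT before bead addition.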
HP1b binding inh: blocks HP1-beta chromodomain binding to methylated histone tails. P83916. AlphaScreen HP1-beta / biotin-H3K9me3 peptide binding. Potency, µM (titrated, usually from 114 µM), usual class: inhibitors. 0.56% of 390,000 active. AID 540317; note: nearly all actives have a fitted effect of over 70% in size
Target sequence (P83916 whole entry, looked up): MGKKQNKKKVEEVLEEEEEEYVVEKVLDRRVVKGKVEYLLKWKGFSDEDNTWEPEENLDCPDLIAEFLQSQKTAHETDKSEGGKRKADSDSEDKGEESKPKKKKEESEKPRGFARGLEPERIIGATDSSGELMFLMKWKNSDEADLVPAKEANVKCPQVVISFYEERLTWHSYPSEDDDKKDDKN
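HP1-beta protein (50 nM final) preincubated 30 min at room temperature with biotinylated H3(1-18)K9me3 peptide (50 nM) in PBS pH 7.4, 0.01% Tween-20, then compound added for 30 min. AlphaScreen streptavidin donor/nickel chelate acceptor beads (10 ug/mL final), 30 min dark, luminescence read.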
JMJD2A Tudor: blocks the human JMJD2A Tudor domain; O75164; AlphaScreen JMJD2A-Tudor / H3K4me3 peptide binding; Potency, µM (series often up to 114 µM), usual class: inhibitors; 4.4% of 390,000 active; note: nearly all actives have a fitted effect of over 50% in size
L3MBTL1 inh: inhibitors of human L3MBTL1; Q9Y468; AlphaScreen L3MBTL1–H3K9me1 peptide binding; Potency, µM (highest dose often 57.1 µM), usual class: inhibitors; 0.66% of 230,000 active; note: nearly all actives have a fitted effect of over 60% in size
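Read-out is AlphaScreen signal from streptavidin donor and nickel chelate acceptor beads (10 ug/mL final each) bridging L3MBTL1 (50 nM) and biotinylated K9-monomethylated H3(1-15) peptide (75 nM), after 30 min compound exposure at room temperature.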
A number is an active result; ! = not confirmed by another sample; [ ] = dose if it differs, or a comment. Calls come from the whole dose curve; as a rule, active = well fitted curve in the direction sought with a large enough effect; inconclusive = small, poorly fitted or top-dose-only effect, or another doubt; inactive = no such curve, though single readings can be large; an effect the other way counts as inactive or inconclusive.

Results for O=C1c2ccccc2C(=O)N1c1cccc2ncccc12 ?
JMJD2A Tudor: 89µM

Results for Cc1nn2c(=O)cc(COC(=O)COc3ccccc3C)nc2s1 ?
GLS inhibitor: inactive; G9a inh: inactive; BAZ2B inh: inactive; HP1b binding inh: inactive; JMJD2A Tudor: inactive

What do the screens show for `COC(=O)c1ccc(CSc2nc3ccccc3s2)o1`?
GLS inhibitor: inactive; G9a inh: inactive; BAZ2B inh: inactive; HP1b binding inh: inactive; JMJD2A Tudor: inactive; L3MBTL1 inh: inactive

Results for COc1ccc(C(=O)CSc2nnc(-c3cnccn3)n2Cc2ccco2)cc1 ?
GLS inhibitor: inactive; G9a inh: inconclusive; BAZ2B inh: inconclusive; HP1b binding inh: inactive; JMJD2A Tudor: inconclusive; L3MBTL1 inh: inactive

Results for CCOC(=O)c1[nH]c2ccccc2c1NC(=O)c1ccccc1OC ?
GLS inhibitor: inactive; G9a inh: inconclusive; BAZ2B inh: 79µM; HP1b binding inh: inactive; JMJD2A Tudor: inactive

How did CC(=O)Nc1ccc(NC(=O)COC(=O)c2ccccc2SCC(=O)N2CCCC2)cc1 do in these assays?
GLS inhibitor: inactive; G9a inh: 17.8µM; BAZ2B inh: inactive; HP1b binding inh: inactive; JMJD2A Tudor: inactive; L3MBTL1 inh: inactive

Results for Cc1ccc(/C=C2\Sc3ccccc3C2=O)s1 ?
GLS inhibitor: inactive; G9a inh: inactive[0.501 µM]; BAZ2B inh: 8.9µM; HP1b binding inh: inactive; JMJD2A Tudor: inactive; L3MBTL1 inh: inactive

How did O=S(O)CO do in these assays?
GLS inhibitor: inactive

What do the screens show for `CC(=O)c1cccc(NS(=O)(=O)c2ccc3[nH]c4c(c3c2)CCCCCC4)c1`?
GLS inhibitor: inactive; G9a inh: inconclusive; BAZ2B inh: inactive; HP1b binding inh: inactive; JMJD2A Tudor: inconclusive

How did CCn1c(CNC(=O)Cc2ccc(OC)cc2)nnc1SCC(=O)c1ccc(Br)cc1 do in these assays?
GLS inhibitor: inactive; G9a inh: inactive; BAZ2B inh: inactive; HP1b binding inh: inactive; JMJD2A Tudor: inactive

How did O=C(c1cc(-c2ccncc2)nc2ccccc12)N1CCN(c2ccccc2O)CC1 do in these assays?
GLS inhibitor: inactive; G9a inh: inactive; BAZ2B inh: inactive; HP1b binding inh: inactive; JMJD2A Tudor: inactive

How did Cc1n[nH]c(=O)c2c(NC(=O)CSc3nnnn3-c3ccccc3)oc(C)c12 do in these assays?
GLS inhibitor: inactive; G9a inh: 44.7µM; BAZ2B inh: inactive; HP1b binding inh: inactive; JMJD2A Tudor: inconclusive; L3MBTL1 inh: inactive

What do the screens show for `COc1ccc(NC(=S)NNC(=O)c2ccc(S(=O)(=O)N3CCOCC3)cc2)cc1`?
GLS inhibitor: inactive; G9a inh: 39.8µM; BAZ2B inh: inactive; HP1b binding inh: inactive; JMJD2A Tudor: inactive; L3MBTL1 inh: inactive

Results for Cc1ccc(NC(=O)c2ncn(CCCN3CCN(Cc4cccc5ccccc45)CC3)n2)cc1C ?
GLS inhibitor: inactive; HP1b binding inh: inconclusive; JMJD2A Tudor: 50.1µM

Results for O=C(Nc1ccc(OC(F)(F)F)cc1)C1CCN(S(=O)(=O)c2ccc3[nH]c(=O)ccc3c2)CC1 ?
GLS inhibitor: inactive; G9a inh: inactive; BAZ2B inh: inactive; HP1b binding inh: inactive; JMJD2A Tudor: inactive

Results for Cc1cccc(Nc2ccccc2C(=O)OCC(=O)NCc2ccco2)c1C ?
GLS inhibitor: inactive; G9a inh: inactive[0.0925 µM]; BAZ2B inh: 50µM; HP1b binding inh: inactive; JMJD2A Tudor: 45µM; L3MBTL1 inh: inactive

What do the screens show for `COc1ccc(CN2CCc3ccc(NC(=O)CCc4ccccc4OC)cc3C2)c(O)c1`?
GLS inhibitor: inactive; G9a inh: inconclusive; BAZ2B inh: inactive; HP1b binding inh: inactive; JMJD2A Tudor: inactive

Results for O=C(c1ccc2c(=O)n(CCc3ccccc3)c(=O)[nH]c2c1)N1CCN(c2ccc(Cl)cc2)CC1 ?
GLS inhibitor: inactive; G9a inh: inactive; BAZ2B inh: inactive; HP1b binding inh: inactive; JMJD2A Tudor: inactive

Results for COc1ccc(NC(=O)NC2CCCc3ccccc32)c(OC)c1 (stereo unspecified) ?
GLS inhibitor: inactive; G9a inh: inactive; BAZ2B inh: inactive; HP1b binding inh: inactive; JMJD2A Tudor: inactive

How did O=C(O/N=C\c1ccc(N2CCCCC2)c([N+](=O)[O-])c1)c1cccc(Cl)c1 do in these assays?
GLS inhibitor: inactive; G9a inh: 28µM; BAZ2B inh: inconclusive; HP1b binding inh: inconclusive; JMJD2A Tudor: inconclusive; L3MBTL1 inh: inactive

What do the screens show for `O=C(CSc1nc2ccccc2c(=O)[nH]1)c1ccc(O)cc1O`?
GLS inhibitor: inactive; G9a inh: inconclusive; BAZ2B inh: inactive; HP1b binding inh: inactive; JMJD2A Tudor: inactive; L3MBTL1 inh: inactive

What do the screens show for `c1ccc(-c2ccccc2OCCOCCN2CCCCC2)cc1`?
GLS inhibitor: inactive; G9a inh: inconclusive; BAZ2B inh: inactive; HP1b binding inh: inconclusive; JMJD2A Tudor: 3.2µM; L3MBTL1 inh: inactive

Results for CCN(CC)c1ccc(/C=C2\C(=O)c3ccc(C(=O)O)cc3C2=O)cc1 ?
GLS inhibitor: inconclusive; G9a inh: 11µM; BAZ2B inh: 14µM; HP1b binding inh: 40µM; JMJD2A Tudor: 45µM; L3MBTL1 inh: inconclusive

What do the screens show for `O=C1C2=C(C(=O)c3ccccc31)C1O[C@](CCCCN3C(=O)c4ccccc4C3=O)(Cc3c1ccc1ccccc31)O2`?
G9a inh: inactive[2.33 µM]; BAZ2B inh: inconclusive

Results for C#CCOCCOCCOCCNc1nc(N2CCN(C(=O)[C@H](C(C)C)n3cc(CCO)nn3)CC2)nc(N2CCN(C(=O)[C@H]([C@@H](C)CC)n3cc(CCCCN)nn3)CC2)n1 ?
GLS inhibitor: inactive; G9a inh: 50.1µM; BAZ2B inh: inactive; HP1b binding inh: inactive; JMJD2A Tudor: inactive; L3MBTL1 inh: inactive

How did COc1cc(C(=O)N2CCN(CCCc3ccccc3)CC2)cc(OC)c1OC do in these assays?
GLS inhibitor: inactive; HP1b binding inh: inactive; JMJD2A Tudor: 20µM

Results for C[N+](C)(CCCCCC[N+](C)(C)C1c2ccccc2-c2ccccc21)C1c2ccccc2-c2ccccc21 ?
GLS inhibitor: inactive

Results for Fc1ccc(N2CCN(Cc3ccccn3)CC2)cc1 ?
GLS inhibitor: inactive; G9a inh: 3.5µM; BAZ2B inh: 50µM; HP1b binding inh: inconclusive; JMJD2A Tudor: 11µM; L3MBTL1 inh: inactive

What do the screens show for `O=C(c1cccc(Cl)c1)N1c2ncnn2C2(CCCCC2)[C@@H]2CCCC[C@@H]21`?
GLS inhibitor: inactive; G9a inh: inactive; BAZ2B inh: inactive; HP1b binding inh: inactive; JMJD2A Tudor: inactive

What do the screens show for `CCSc1oc(-c2cccs2)nc1S(=O)(=O)c1ccc(Br)cc1`?
GLS inhibitor: inactive; G9a inh: inactive; BAZ2B inh: inactive; HP1b binding inh: inactive; JMJD2A Tudor: inactive

How did COC(=O)c1ccc(/C=C2\SC(=S)N(CCCC(=O)N3CCOCC3)C2=O)cc1 do in these assays?
GLS inhibitor: inactive; HP1b binding inh: inactive; JMJD2A Tudor: inactive
